Measurements as given in PubChem BioAssay AID624002 (National Center for Advancing Translational Sciences (NCATS), 2012).
Some of the results follow. Records with an inconclusive call do not appear. Activity calls are given as the source filed them. Calls come from the whole dose curve; as a rule, active = well fitted inhibition curve with a large enough effect; inconclusive = small, poorly fitted or top-dose-only effect; inactive = no such curve, though single readings can be large or run the other way.

biological target: Isocitrate dehydrogenase [NADP] cytoplasmic (Homo sapiens) (UniProt O75874); test: qHTS for Inhibitors of mutant isocitrate dehydrogenase 1 (IDH1): Confirmation of Cherrypicks; conditions: IDH1 R132H enzyme, NADPH diaphorase/resazurin fluorescence; series mostly up to 76.6 µM; note: nearly all actives have a fitted effect of over 50% in size
Source text: Malignant glioblastomas (WHO grade IV), including primary and secondary glioblastomas, are among the most lethal with a median survival of one year, and unfortunately they are also the most prevalent type of brain tumors. By and large the standard of care of gliomas remains the use of the oral alkylating agent temozolomide and radiotherapy following surgical tumor resection. There is an urgent unmet medical need for novel therapeutics for gliomas. IDH mutations occur in up to 70% of grade II-IV secondary glioblastomas, and IDH1 R132H is the most prevalent mutation. […] Wild-type IDH1 catalyzes the conversion of isocitrate to -ketoglutarate with the concomitant reduction of NADP+ to NADPH. In contrast, IDH1 R132H catalyzes the conversion of -ketoglutarate to 2-hydroxyglutarate (2-HG) with the concomitant oxidation of NADPH to NADP+ [5]. Recently, a second significant advancement for the field was the finding that IDH is an oncogene, and that its metabolic product 2-HG may contribute to the pathogenesis of IDH-mutated cancers. […] Although this link to cancer is tantalizing, the direct evidence of how 2-HG drives pathogenesis of gliomas and AML remains a subject of further research. The goal of this screen is to find small-molecule inhibitors of IDH1 R132H using a biochemical assay that measures substrate NADPH consumption through the use of a diaphorase/resazurin-coupled system. Inhibition of the IDH1 R132H enzymatic reaction leads to an increase in the amount of NADPH relative to a DMSO control and a concomitant increase in the fluorescence of the diaphorase/resazurin enzyme product resorufin at 590 nm. Compounds were screened as a concentration-titration series that ranged from 76 microM to 0.15 uM. NIH Molecular Libraries Probe Production Network [MLPCN] NIH Chemical Genomics Center [NCGC] MLSCN Grant: R03 DA032129 PI Name: Dr. Lenny Dang
Enzyme buffer was dispensed into black, solid 1536-well plates at 3 microL/well in 20 mM Tris buffer, pH 7.5, containing final concentrations of 10 mM MgCl2, 20 mM NaCl, 0.001% Tween20, 0.05% BSA, 2 mM beta-ME and 5.2 nM IDH1 R132H. Then, 23 nL of compounds or DMSO were delivered to each well using a pin tool. The inherent compound fluorescence was measured at this point at 590 nm on a ViewLux plate reader (Ex 525, Em 598, bodipy filter). The substrate buffer (3 uL; 20 mM Tris buffer, pH 7.5, containing final concentrations of 10 mM MgCl2, 20 mM NaCl, 0.001% Tween20, 0.05% BSA, 0.008 mM NADPH, and 1 mM a-ketoglutarate) was added to start the enzymatic reaction, and the plate was briefly spun at 270xg. After the reaction was allowed to progress for 80 minutes at room temperature, the remaining NADPH was detected with the diaphorase/resazurin-coupled system. Three microL of detection buffer (20 mM Tris buffer, pH 7.5, containing final concentrations of 10 mM MgCl2, 20 mM NaCl, 0.001% Tween20, 0.05% BSA, 0.53 uM diaphorase and 0.012 mM resazurin) was added, and after 5 minutes the fluorescence at 590 nm was measured on an Envision plate reader (Ex 544, Em 590, bodipy filter, 10 flashes). The %Activity was determined from the corrected fluorescence values. As no specific IDH1 R132H inhibitors have been identified in the literature, 1x (5.2 nM) and 0x IDH1 R132H enzyme controls (untreated) were included to normalize % Activity of identified inhibitors; 0x enzyme values corresponded to 100 % Activity (full inhibition), while 1x IDH1 R132H enzyme values were used to normalize 0 %A ctivity (no inhibition). Concentration-response curves were fitted to the signals arising from the resulting fluorescence. The concentration-response curves were then classified based on curve quality (r2), response magnitude and degree of measured activity, and compounds were subsequently categorized based on their curve class. […] Keywords: Isocitrate dehydrogenase, IDH1, IDH1 R132H, 2-HG, 2-hydroxyglutarate, AML, glioma, MLSMR, MLPCN, NIH Roadmap, qHTS, NCGC
Potency is the fitted concentration of half-maximal effect.

Sequence of Isocitrate dehydrogenase [NADP] cytoplasmic (Homo sapiens) (O75874 whole entry R132H, stated change not applied): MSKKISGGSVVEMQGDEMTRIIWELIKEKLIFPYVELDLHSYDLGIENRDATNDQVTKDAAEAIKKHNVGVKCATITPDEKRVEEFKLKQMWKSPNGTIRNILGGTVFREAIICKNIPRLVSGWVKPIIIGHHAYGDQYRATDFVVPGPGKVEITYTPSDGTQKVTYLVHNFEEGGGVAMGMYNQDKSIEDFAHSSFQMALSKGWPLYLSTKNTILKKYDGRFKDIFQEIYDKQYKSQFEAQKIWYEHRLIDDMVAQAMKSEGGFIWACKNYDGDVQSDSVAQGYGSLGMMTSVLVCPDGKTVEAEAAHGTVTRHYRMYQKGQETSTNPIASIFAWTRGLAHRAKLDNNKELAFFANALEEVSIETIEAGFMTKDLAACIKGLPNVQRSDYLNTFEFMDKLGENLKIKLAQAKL

Structure (SMILES)	Potency
COc1cc(/C=C2/C(=O)ON=C2C)ccc1OCc1ccccc1F	44.7 µM (active)
CCCCOc1ccc(CN2C(=O)C(=O)c3cc(Br)cc(C)c32)cc1OC	22.4 µM (active)
CCCNc1ncnc2c1c(-c1ccccc1)cn2-c1ccc(OCC)cc1	11.2 µM (active)
Cc1cccc(N(C(=O)Cc2cccs2)C(C(=O)NC2CCCC2)c2ccsc2)c1 (centres undefined)	3.55 µM (active)
COC(=O)c1ccc(-c2c(-c3ccccc3)ncc3cc(OC)c(OC)cc23)cc1	12.6 µM (active)
COc1cc2c(-c3ccc4c(c3)OCO4)c(-c3ccsc3)oc(=O)c2cc1OC	6.31 µM (active)
Cc1ccc2nc(N3C(=O)C(O)=C(C(=O)c4ccco4)C3c3cccc(O)c3)sc2c1 (centres undefined)	28.2 µM (active)
Cn1c(COc2ccc(Cl)cc2)nc2ccccc2c1=O	inactive
COc1ccc(/C=N/Nc2cc(N3CCOCC3)nc(C)n2)c(OC)c1	15.8 µM (active)
C(=N/Nc1cc(N2CCOCC2)nc(N2CCOCC2)n1)/c1ccccc1	39.8 µM (active)
CCCc1nc2c(c(=O)c3ccccc3n2C)c(=O)n1C1CCCCCC1	8.91 µM (active)
CCCOc1ccc(C2c3c(-c4ccccc4O)n[nH]c3C(=O)N2Cc2cccnc2)cc1 (centres undefined)	14.1 µM (active)
Cc1ccc(-c2nn(-c3ccccc3)cc2/C=C2\SC(=S)N(CCCCCC(=O)O)C2=O)o1	22.4 µM (active)
O=C(NC(Nc1nc2ccc([N+](=O)[O-])cc2s1)(C(F)(F)F)C(F)(F)F)c1ccccc1	3.55 µM (active)
Cc1nc(-c2ccc(Cl)cc2)sc1C(=O)CBr	44.7 µM (active)
O=C1c2cccc3cccc(c23)C(=O)N1CCCCCc1n[nH]c(=S)o1	39.8 µM (active)
CCCCC(=O)NC(c1ccc(OC)c(OC)c1)c1ccc2cccnc2c1O (centres undefined)	inactive
COc1ccc(C(CCN(Cc2ccc(OC)c(OC)c2)C(=O)CCl)c2ccccc2)cc1 (centres undefined)	15.8 µM (active)
N#CC1=C(N)C(C#N)(C#N)[C@H](c2ccsc2)[C@H]2COCC=C12	44.7 µM (active)
COc1cc(/C=C2/SC(=S)N(Cc3ccccc3)C2=O)cc(OC)c1O	39.8 µM (active)
CCOC(=O)c1ccc(N2C(=O)c3n[nH]c(-c4ccco4)c3C2c2ccc(O)cc2)cc1 (centres undefined)	39.8 µM (active)
Cc1nc(C)c(C(=O)N(c2ccc(C)c(C)c2)C(C(=O)NCc2ccco2)c2ccccc2)s1 (centres undefined)	17.8 µM (active)
CCOC(=O)c1oc2c(CN3CCN(CCO)CC3)c(O)c(CC)cc2c(=O)c1-c1nc2ccccc2s1	22.4 µM (active)
CCCc1[nH]nc2c1C(c1ccc(OC)c(Cn3nc(C)c(Br)c3C)c1)C(C#N)=C(N)O2 (centres undefined)	31.6 µM (active)
CC(C)Nc1nc(N(c2ccccc2)c2ccccc2)nc(-n2ccnc2)n1	39.8 µM (active)
COc1ccc(/C=C2/SC(=O)N(CCCCCC(=O)Nc3ccccc3C(=O)O)C2=S)cc1	39.8 µM (active)
CCC(C)(C)NC(=O)C(c1cccn1C)N(Cc1ccc(C)cc1)C(=O)Cn1nnc2ccccc21 (centres undefined)	25.1 µM (active)
COC(=O)c1cccc(N(C(=O)c2ccco2)C(C(=O)NC2CCCC2)c2ccco2)c1 (centres undefined)	22.4 µM (active)
COc1ccc(Cl)cc1-n1c(=S)sc2c(=O)n(-c3ccc(F)cc3)c(SCC(=O)O)nc21	7.94 µM (active)
